Giardia kill – kills Giardia lamblia. activity change, % at 7.66 µM, hits read low. actives 0.15% (n = 340,000). Giardia lamblia trophozoite viability; in the data active = activity change below about -80%; inconclusive = between about -30% and that limit;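 note: parasites exposed to compound for two days anaerobically before the ATP read; % is set by controls: 0 for no effect and ±100 for the full control effect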
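Killing of trophozoites was scored by loss of ATP luminescence after a 48 hrs anaerobic exposure to compounds at 37 deg C, using 100 cells per well.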
TrxR1 substrate – is turned over as a substrate by rat TrxR1. actives 0.01% (n = 390,000). Potency, µM (doses to about 114 µM), inactives show at the top dose activity change, negative = substrate turnover. purified TrxR1 substrate turnover, NADPH consumption readout; note: potency is the fitted concentration of half-maximal effect; % is set by controls: 0 for no effect and ±100 for the full control effect; nearly all actives have a fitted effect of over 50% in size
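Rat TrxR1, dispensed at 90 nM, was prereduced with 400 uM NADPH (final) for 5 min at ~22 deg C, then incubated with compound 15 min before 400 uM selenite. A first-read NADPH fluorescence drop versus no-compound background flagged substrates.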
IL-2 act – IL-2 activation. activation, % (series mostly up to about 46 µM). IL-2 activation reporter assay, cell-based qHTS; stimulated with anti-CD3/CD4/CD28 beads; in transgenic mouse T cells. actives 0.065% (n = 360,000). AID 652025; in the data active = activation above about 50%; inconclusive = mostly about 30% to 49%; note: 0% is about no effect
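Readout: EGFP and DsRed signals by fluorescent plate cytometry. Unstimulated transgenic mouse T cells received compound 60 min before antibody-bead stimulation, then incubated 18 h at 37 degrees C.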
BRCA1 expr act – BRCA1 expression activation. MCF7-BRCA1-FFLuc reporter, luminescence, 48 h; response scale: scaled: vehicle 0%, 10 µM genistein 100%. Potency, µM (top dose mostly 46.1 µM), for inactives: top-dose activation, hits mostly activators. actives 1.1% (n = 380,000). AID 624202; note: potency is the fitted concentration of half-maximal effect; nearly all actives have a fitted effect of over 80% in size
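Luminescence from a BRCA1-driven firefly luciferase in MCF7 cells was the read-out, taken 15 min after substrate addition following 48 h compound exposure at 37 °C. Data were normalized to a 10 microM genistein control and DMSO vehicle.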
IDH1 R132H inh – human IDH1 R132H inhibition; Potency, µM (doses to about 76.6 µM), for the others: at the highest dose activity change, negative = inhibition, actives largely listed as inhibitors; AID 602179; IDH1-R132H enzyme, NADPH consumption, diaphorase/resazurin fluorescence; actives 0.093% (n = 390,000); note: potency is the fitted concentration of half-maximal effect; % is set by controls: 0 for no effect and ±100 for the full control effect; nearly all actives have a fitted effect of over 65% in size
Target sequence (O75874 whole entry R132H, stated change not applied): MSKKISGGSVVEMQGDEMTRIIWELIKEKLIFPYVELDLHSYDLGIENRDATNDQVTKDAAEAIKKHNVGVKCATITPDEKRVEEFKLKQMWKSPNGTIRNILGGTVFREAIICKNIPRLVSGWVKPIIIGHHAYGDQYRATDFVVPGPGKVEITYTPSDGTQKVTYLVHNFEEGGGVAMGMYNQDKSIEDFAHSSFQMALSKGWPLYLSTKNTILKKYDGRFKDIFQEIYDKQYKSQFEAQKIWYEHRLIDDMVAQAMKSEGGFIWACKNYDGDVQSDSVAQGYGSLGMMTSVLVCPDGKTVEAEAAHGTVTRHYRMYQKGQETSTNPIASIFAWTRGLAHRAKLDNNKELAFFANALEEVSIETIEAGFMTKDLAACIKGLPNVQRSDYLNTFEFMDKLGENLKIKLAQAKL
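IDH1-R132H (0.5 ug/mL dispensed) in pH 7.5 Tris buffer was preincubated 30 min with compound, then given a substrate mix of 0.016 mM NADPH and 2 mM alpha-KG for 80 min at room temperature; remaining NADPH was read by diaphorase/resazurin fluorescence.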
TrxR1 inh – blocks rat thioredoxin reductase 1 | Potency, µM (top dose mostly 114 µM), inactives show at the top dose activity change, negative = inhibition, hits mostly inhibitors | recombinant rTrxR1, NADPH fluorescence consumption, selenite substrate | actives 1% (n = 390,000) | AID 588453; note: potency is the fitted concentration of half-maximal effect; % is set by controls: 0 for no effect and ±100 for the full control effect; nearly all actives have a fitted effect of over 65% in size
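Rat TrxR1 (90 nM in the dispensed reagent) was pre-reduced with 400 uM NADPH for 5 min at room temperature, then incubated with compound for 15 min. After 400 uM selenite was added, NADPH fluorescence (Ex 340/Em 450 nm) was followed for 8 min.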
Starred values were filed as active, the others as inactive; ? = inconclusive; nt = not tested or not shown; ! = repeats disagree; [ ] = remark or other dose. Most compounds without a hit are left out; they make up all but 2.2% or so of the library. Unless noted, calls come from the whole dose curve; as a rule, active = well fitted curve in the direction sought with a large enough effect; inconclusive = small, poorly fitted or top-dose-only effect, or another doubt; inactive = no such curve, though single readings can be large; an effect the other way counts as inactive or inconclusive.

SMILES	Giardia kill	TrxR1 substrate	IL-2 act	BRCA1 expr act	IDH1 R132H inh	TrxR1 inh
c1ccc(OCc2nc3ccccc3[nH]2)cc1	-4	4%	-2	?	1%	14%
Cc1ccc(OCCn2c(=O)sc3ccccc32)cc1	-10	-4%[57.1 µM]	-4	5.6µM*	3%	-2%[57.1 µM]
Cc1ccc2c(c1)-c1onc(C(=O)N(C)c3cccc(C(F)(F)F)c3)c1CO2	nt	5%	nt	7%	25%	3%
O=S(=O)(NCC(c1ccco1)N1CCN(c2ccc(F)cc2)CC1)c1cc(F)ccc1F (configuration not stated)	nt	-9%[57.1 µM]	nt	nt	-6%	14%[57.1 µM]
Cc1ccc(NC(=O)c2cccc(NC(=O)/C=C/c3ccco3)c2)cc1C	-9	-6%	1	-17%	1%	20µM*
CC(=O)c1ccc(OCc2cc(C(=O)N(C)Cc3ccccn3)no2)cc1	-21	2%	-2	?	-1%	50µM*
COc1ccc(C(C)=O)cc1CSc1nc2cc(C(=O)O)ccc2c(=O)n1Cc1ccccc1	2	-3%	2	-3%	-2%	28µM*
O=C(C[N+]12CCCc3cccc(c31)CCC2)c1ccc2ccccc2c1	nt	8%	nt	nt	nt	-32%
CN(C(=O)C1CCC(=O)N(Cc2cccc(F)c2)C1)C1CCCCC1 (configuration not stated)	21	2%	7	7.9µM*	-2%	2%
O=C(c1cc(-c2ccc(Cl)c(Cl)c2)on1)N1CCCCC1	-20	-5%	0	4µM*	1%	-9%
CC(C)OCCCn1c(=O)c2ccccc2n2c(-c3cc(Cl)ccc3O)nnc12	nt	-6%	nt	nt	0%	1%
O=C1Nc2ccccc2/C1=C\C(=O)c1ccccc1	-13	-7%	-3	-10%	-19%	?
O=c1c(/C=N/Nc2ccccc2)c(Sc2nnnn2-c2ccccc2)nc2ccccn12	9	3%[57.1 µM]	90*	76%	-1%	?
CC(C)Cn1c(N)c(C(=O)COC(=O)c2cc(-c3ccccc3)nc3ccccc23)c(=O)n(C)c1=O	?	7%[57.1 µM]	0	-15%	-2%	9%[57.1 µM]
O=S(=O)(Nc1ccc(-c2ccc(N3CCCCC3)nn2)cc1)c1ccc(OC(F)(F)F)cc1	nt	3%[57.1 µM]	nt	nt	-1%	25%[57.1 µM]
O=c1[nH]n(-c2ccc(Cl)cc2)c(=O)c(Cl)c1Cl	9	10%[57.1 µM]	0	-9%	11%	22µM*
CC(=O)Oc1ccc(-c2cc3ccccc3oc2=O)cc1	1	44%	0	13µM*	-2%	28%
O=C(O)c1ccc2c(c1)[C@@H]1C=CC[C@@H]1[C@H](c1ccccn1)N2	6	-5%	-2	0%	5%	4µM*
Cc1cccc(-n2ncc3c(NCc4cccnc4)ncnc32)c1	-30	16%	-4	2.5µM*	-7%	18%
Cc1ccccc1NC(=O)c1oc2c(c1C)-c1nn(Cc3cccc(Cl)c3)cc1CC2	nt	1%[11.4 µM]	nt	nt	-12%	35%
Clc1cccc(N2CCN(c3nc4ccccc4n4cnnc34)CC2)c1	nt	30%	nt	-12%	0%	19%
O=C(CCl)Nc1cc(S(=O)(=O)N2CCCCCC2)ccc1Cl	-5	-11%	-4	-84%	0%	7.9µM*
O=C(O)C1Nc2c(Cl)cc(Cl)c(Cl)c2C2C=CCC12 (configuration not stated)	8	-1%	-1	1%	-16%	?
Cc1ccc(-c2cnc(C3CC3)o2)cc1S(=O)(=O)Nc1ccc(F)cc1Cl	nt	0%[57.1 µM]	nt	nt	nt	4%[57.1 µM]
COc1cc(OC)c(NC(=O)CC(c2cccs2)N2Cc3ccccc3C2=O)cc1Cl (configuration not stated)	nt	-11%	nt	-64%	30%	-7%
SMILES	Giardia kill	TrxR1 substrate	IL-2 act	BRCA1 expr act	IDH1 R132H inh	TrxR1 inh
Cc1cc([N+](=O)[O-])ccc1NC(=O)c1cc2ccccc2o1	-12	-8%	0	7.9µM*	21%	16%[57.1 µM]
Cc1cc(C)nc(N/N=C/c2ccccc2)n1	-15	-16%	-4	93%	5%	-13%
N#Cc1cccc(-c2csc(C(O)c3ccc(F)cc3)n2)c1 (configuration not stated)	nt	nt	2	7.9µM*	nt	nt
c1ccc2c(c1)NCC1CCCN21 (configuration not stated)	-29	-9%	-5	-22%	8%	79µM*
O=C1CC(Sc2nnc(-c3ccccc3)o2)C(=O)N1c1ccccc1 (configuration not stated)	-5	-1%	-3	8%	3%	7.1µM*
O=C1C(Cl)=C(Nc2ccc(O)cc2)C(=O)c2ccccc21	-21	0%	-4	-96%	0%	?
CC1CCN(c2nn3c(=O)c(C(=O)NCCc4ccccc4)cnc3s2)CC1	nt	36%[57.1 µM]	nt	nt	-7%	26%[57.1 µM]
Cc1[nH]n(S(=O)(=O)Cc2ccccc2)c(=O)c1N=Nc1ccccc1Cl	-89*	-5%	1	-15%	1%	21%[57.1 µM]
Cc1ccc(NC(=O)CN(C)C(=O)Cn2ncc(Cl)c(Cl)c2=O)cc1	-2	-9%	-4	-90%	2%	71µM*
COc1cc(/C=C2\N=C(C)OC2=O)cc(OC)c1OC	21	5%	0	0%	3%	45µM*
COc1ccc(C(=O)Nn2cnc3ccccc3c2=O)c(OC)c1	-14	9%	1	8.9µM*	2%	32%
Cc1ccccc1CSCc1nc(N)nc(Nc2ccccc2C)n1	-7	4%[11.4 µM]	5	11µM*	7%	21%[11.4 µM]
Cc1ccc2oc(=O)n(Cc3ccccc3Cl)c2c1	nt	-5%	nt	nt	1%	-18%
COc1ccc(CN2CC[C@H]3C=CC[C@@H](C(=O)Nc4ccccc4)[C@H]3C2=O)cc1OC	nt	0%	nt	nt	nt	3%
CCOc1ccc(-c2nnc(-c3cccs3)o2)cc1OCC	2	95%	-1	8.9µM*	4%	58%
COc1cc(CNCCSc2nnnn2C)ccc1OCc1ccccc1C	nt	6%	nt	19%	6%	15%
Cc1ccc(NC(=O)c2ccc(OC(=O)c3cc4ccccc4o3)cc2)cc1	-11	13%	0	4µM*	2%	6%
O=C(c1ccc([N+](=O)[O-])cc1)N1CCN(C(=O)c2ccco2)CC1	-1	5%[57.1 µM]	-2	87%	3%	24%[57.1 µM]
CC(C)(C)OC(=O)NS(=O)(=O)NCc1ccco1	-19	-2%	nt	nt	nt	3%
CCOC(=O)CN1C(=O)S/C(=C/c2ccc(N3CCCCC3)o2)C1=O	-9	0%	11	-5%	10%	50µM*
Cc1cc2c(cc1NS(=O)(=O)c1ccc(Br)cc1)n(C)c(=O)c(=O)n2C	nt	-6%[57.1 µM]	nt	nt	4%	-5%[57.1 µM]

Assay outcomes (PubChem BioAssay)
